Measurements as given in PubChem BioAssay AID1159580 (chemical genetic matrix, 2015).
About 2,000 (36%) of roughly 5,500 compounds were called active. Inconclusive results (about 18%) are left out. No stated cut-off is given here; in the data, active means normalized growth mostly below about 0.91 (no sharp cut-off); inconclusive means no clear call, values can overlap the other calls; inactive means mostly above about 0.92. Some of the results follow.

Experiment: chemical genetic growth profiling, strain panel (AID 1159580);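 further: tested at 20 µM; growth read once vehicle control cultures reached saturation at 30 °C; 1 = growth at the plate median or of vehicle wells; lower values mean less growth of the strain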
Conditions: growth OD

Measured: normalized growth

CC12CCC3C(CC3(C)C)C(C)(CCC1=O)O2 (configuration not stated)
inactive: S. cerevisiae deletion strains, locus YJR043C, strain POL32, hits give low values 1.01 | S. cerevisiae deletion strains, locus YJR066W, strain TOR1, hits give low values 0.988 | S. cerevisiae deletion strains, locus YKL009W, strain mrt4, hits give low values 1.03 | S. cerevisiae deletion strains, locus YKL068W, hits give low values 1.01 | S. cerevisiae deletion strains, locus YKL085W, strain MDH1 (second series), hits give low values 1.01 | S. cerevisiae deletion strains, locus YKL085W, strain MDH1, hits give low values 1.01 | S. cerevisiae deletion strains, locus YKL160W, strain elf1, hits give low values 1.03 | S. cerevisiae deletion strains, locus YKL190W, strain CNB1, hits give low values 1.01 | S. cerevisiae deletion strains, locus YKR001C, strain vps1, hits give low values 1.03 | S. cerevisiae deletion strains, locus YKR026C, strain gcn3, hits give low values 0.994 | S. cerevisiae deletion strains, locus YKR091W, strain srl3, hits give low values 0.992 | S. cerevisiae deletion strains, locus YLL001W, strain dnm1, hits give low values 1.01 | S. cerevisiae deletion strains, locus YLL026W, hits give low values 0.997 | S. cerevisiae deletion strains, locus YLL041C, strain sdh2, hits give low values 0.992 | S. cerevisiae deletion strains, locus YLR027C, strain aat2, hits give low values 1.01 | S. cerevisiae deletion strains, locus YLR039C, strain RIC1, hits give low values 1.08 | S. cerevisiae deletion strains, locus YLR058C, strain SHM2, hits give low values 1.02 | S. cerevisiae deletion strains, locus YLR102C, strain apc9, hits give low values 1.01 | S. cerevisiae deletion strains, locus YLR113W, strain HOG1, hits give low values 1.04 | S. cerevisiae deletion strains, locus YLR221C, strain rsa3, hits give low values 1 | S. cerevisiae deletion strains, locus YLR258W, strain gsy2, hits give low values 0.99 | S. cerevisiae deletion strains, locus YLR262C, strain YPT6 (second series), hits give low values 0.992 | S. cerevisiae deletion strains, locus YLR268W, strain sec22, hits give low values 1.03 | S. cerevisiae deletion strains, locus YLR320W, strain mms22, hits give low values 0.992 | S. cerevisiae deletion strains, locus YLR330W, strain CHS5, hits give low values 1.02 | S. cerevisiae deletion strains, locus YLR342W, strain FKS1, hits give low values 0.992 | S. cerevisiae deletion strains, locus YLR357W, strain rsc2, hits give low values 1.01 | S. cerevisiae deletion strains, locus YLR370C, strain arc18, hits give low values 1.03 | S. cerevisiae deletion strains, locus YLR371W, strain rom2, hits give low values 0.982 | S. cerevisiae deletion strains, locus YLR384C, strain iki3, hits give low values 1 | S. cerevisiae deletion strains, locus YLR418C, strain cdc73, hits give low values 1.07 | S. cerevisiae deletion strains, locus YML016C, strain PPZ1, hits give low values 1.01 | S. cerevisiae deletion strains, locus YML032C, strain rad52, hits give low values 1.02 | S. cerevisiae deletion strains, locus YML120C, strain ndi1, hits give low values 1 | S. cerevisiae deletion strains, locus YML124C, strain tub3, hits give low values 1.02 | S. cerevisiae deletion strains, locus YMR058W, strain fet3, hits give low values 1.02 | S. cerevisiae deletion strains, locus YMR078C, strain ctf18, hits give low values 1.01 | S. cerevisiae deletion strains, locus YMR125W, strain sto1, hits give low values 1.02 | S. cerevisiae deletion strains, locus YMR129W, hits give low values 0.987 | S. cerevisiae deletion strains, locus YMR205C, strain PFK2, hits give low values 1.01 | S. cerevisiae deletion strains, locus YMR223W, strain ubp8, hits give low values 1.03 | S. cerevisiae deletion strains, locus YMR231W, strain pep5, hits give low values 1.01 | S. cerevisiae deletion strains, locus YMR307W, strain GAS1, hits give low values 1.02 | S. cerevisiae deletion strains, locus YNL067W, strain RPL9B, hits give low values 1.03 | S. cerevisiae deletion strains, locus YNL071W, strain lat1, hits give low values 0.999 | S. cerevisiae deletion strains, locus YNL183C, strain NPR1, hits give low values 0.999 | S. cerevisiae deletion strains, locus YNL209W, strain ssb2, hits give low values 0.996 | S. cerevisiae deletion strains, locus YNL233W, strain BNI4, hits give low values 1.04 | S. cerevisiae deletion strains, locus YNL248C, strain rpa49, hits give low values 1.04 | S. cerevisiae deletion strains, locus YNL250W, strain rad50, hits give low values 1.05 | S. cerevisiae deletion strains, locus YNL271C, strain bni1, hits give low values 1.02 | S. cerevisiae deletion strains, locus YNL298W, strain CLA4, hits give low values 1.02 | S. cerevisiae deletion strains, locus YNL307C, strain MCK1, hits give low values 1.03 | S. cerevisiae deletion strains, locus YNL322C, strain KRE1 (second series), hits give low values 0.985 | S. cerevisiae deletion strains, locus YNL322C, strain KRE1, hits give low values 1.01 | S. cerevisiae deletion strains, locus YNR049C, strain mso1, hits give low values 0.999 | S. cerevisiae deletion strains, locus YNR052C, strain pop2, hits give low values 1.04 | S. cerevisiae deletion strains, locus YOL006C, strain TOP1, hits give low values 1.08 | S. cerevisiae deletion strains, locus YOL012C, strain htz1 0.815 | S. cerevisiae deletion strains, locus YOL147C, strain pex11, hits give low values 0.996 | S. cerevisiae deletion strains, locus YOR001W, strain rrp6, hits give low values 0.95 | S. cerevisiae deletion strains, locus YOR061W, strain CKA2, hits give low values 1.01 | S. cerevisiae deletion strains, locus YOR069W, strain VPS5, hits give low values 1.02 | S. cerevisiae deletion strains, locus YOR070C, strain gyp1, hits give low values 1.03 | S. cerevisiae deletion strains, locus YOR080W, strain dia2, hits give low values 0.989 | S. cerevisiae deletion strains, locus YOR083W, strain WHI5, hits give low values 1.03 | S. cerevisiae deletion strains, locus YOR106W, strain vam3, hits give low values 0.998 | S. cerevisiae deletion strains, locus YOR136W, strain idh2, hits give low values 1.01 | S. cerevisiae deletion strains, locus YOR144C, strain elg1, hits give low values 1.02 | S. cerevisiae deletion strains, locus YOR184W, strain ser1, hits give low values 0.997 | S. cerevisiae deletion strains, locus YOR231W, strain MKK1, hits give low values 1.05 | S. cerevisiae deletion strains, locus YOR265W, strain rbl2, hits give low values 1.02 | S. cerevisiae deletion strains, locus YOR270C, strain vph1, hits give low values 1.1 | S. cerevisiae deletion strains, locus YOR290C, strain snf2, hits give low values 0.975 | S. cerevisiae deletion strains, locus YOR316C, strain cot1, hits give low values 1.02 | S. cerevisiae deletion strains, locus YPL051W, strain arl3, hits give low values 1 | S. cerevisiae deletion strains, locus YPL055C, strain LGE1, hits give low values 1.04 | S. cerevisiae deletion strains, locus YPL078C, strain atp4, hits give low values 1.02 | S. cerevisiae deletion strains, locus YPL106C, strain sse1, hits give low values 1.01 | S. cerevisiae deletion strains, locus YPL240C, strain hsp82, hits give low values 0.994 | S. cerevisiae deletion strains, locus YPL256C, strain CLN2, hits give low values 1.06 | S. cerevisiae deletion strains, locus YPR119W, strain clb2, hits give low values 1.02 | S. cerevisiae deletion strains, locus YPR141C, strain kar3, hits give low values 1.01 | S. cerevisiae deletion strains, locus YPR163C, strain tif3, hits give low values 1.03 | S. cerevisiae deletion strains, locus YPR167C, strain met16, hits give low values 1.02 | S. cerevisiae deletion strains, strain wtn01, hits give low values 1.01 | S. cerevisiae strains, strain wild type, hits give low values 1.03
